# Results reported in PubChem BioAssay (EPA / NIEHS).
# Activity calls are given as the source filed them. Rule for the calls: active = hit-call score of the fitted dose curve at least 0.9, where 1 is the maximum; inactive = score below 0.9.
# Assay: APR_HepG2_NuclearSize_24hr: Apredica 24-hour HepG2 Assay for Nuclear Size (AID 2282907)
# Conditions: high-content imaging, actives raise or lower the signal
# Description: APR_HepG2_24hr is a cell-based, multiplexed-readout assay that uses HepG2, a human liver cell line, with measurements taken at 24 hours after chemical dosing in a 384-well plate.APR_HepG2_NuclearSize_24hr is one of 10 assay component(s) measured or calculated from the APR_HepG2_24hr assay. It is designed to make measurements of cell phenotype, a form of morphology reporter, as detected with fluorescence intensity signals by HCS Fluorescent Imaging technology.Data from the assay component APR_HepG2_NuclearSize_24hr was analyzed into 1 assay endpoint. This assay endpoint, APR_HepG2_NuclearSize_24hr, was analyzed with bidirectional fitting relative to DMSO as the negative control and baseline of activity. Using a type of morphology reporter, measures of all nuclear dna for gain or loss-of-signal activity can be used to understand the signaling at the nuclear-level. Furthermore, this assay endpoint can be referred to as a primary readout, because this assay has produced multiple assay endpoints where this one serves a signaling function. To generalize the intended target to other relatable targets, this assay endpoint is annotated to the cell morphology intended target family, where the subfamily is organelle conformation.
# Cells were treated with dimethyl sulfoxide (DMSO) as a solvent control at a final concentration of 0.5% v/v or with compounds in DMSO with a resulting final DMSO concentration of 0.5% v/v. Compound treatment was done at concentrations of 0.39, 0.78, 1.56, 3.12, 6.24, 12.5, 25, 50, 100, and 200 uM in duplicate on each plate. Cells were treated with compounds for 1, 24, or 72 hr. Carbonyl […] m-chloro-phenylhydrazone (CCCP) and taxol were used as positive controls for mitochondrial function and cytoskeletal stability, respectively; DMSO served as the negative control for this experiment. Cells were fixed by the direct addition of 50 uL formaldehyde in Hank's Balanced Salt Solution (HBSS) to a final concentration of 3.7%. After incubation in the fixation medium for 30 min at room temperature (293-298 K), cells were rinsed twice with HBSS and treated with cell permeabilization buffer (16 uL of 0.5% Triton X-100) for 10 min at room temperature (293-298 K) before labeling. For mitochondrial membrane potential and mitochondrial measurements, pre-fixed cells were incubated with 50 uL of MitoTracker Red CMXRos (Invitrogen) at a concentration of 250 nM for 30 min before fixation. In the remaining cases, post-fixed cells were labeled by incubation with a multiplexed mixture of primary antibodies in HBSS for 60 min at room temperature (293-298 K) to detect immunoreactivity of c-Jun (1:500), phospho-histone H3 (1:100), phospho-histone H2A.x (1:200), p53 (1:400), alpha-tubulin (1:200) and Hoechst 33342 (2 ug/mL). Cells were labeled for multiplexed imaging on two separate plates: a) Hoechst 33342, MitoTracker Red, phospho-histone H3, and alpha-tubulin, and b) Hoechst 33342, phospho-histone H2A.x, and c-Jun. A final rinse with HBSS (50 uL) was performed before analysis. The primary and secondary antibodies for the proteins were phospho-histone H3 (rabbit anti-phospho-histone H3 and FITC-donkey anti-rabbit IgG), phospho-histone H2A.x (mouse anti-phospho-histone H2A.x and FITC-donkey anti-mouse IgG), c-Jun (rabbit anti-phospho-c-Jun and Cy3-donkey anti-rabbit IgG), p53 (sheep anti-p53 and Cy5-donkey anti-sheep IgG), alpha-tubulin (mouse anti-alpha-tubulin and Cy5-donkey anti-mouse IgG). These antibodies are available as the CellCiphr HepG2 assay kit (Millipore).Digital images of each well were captured using a Cellomics ArrayScan VTI (Thermo Scientific Cellomics) (0.8 NA objective, 0.63x optical coupler, and XF-93 filter set) at 20x magnification. The images were acquired using the autofocus feature of the ArrayScan instrument, which entails the following steps. First, the camera focuses on channel 1 (Hoechst 33342), where nuclei are identified. Second, a Z offset of 1 um is used for capturing mitochondria (MitoTracker Red). […]
SMILES,outcome,AC50
CN(C)N=O,inactive,–
C=C(C)C(=O)[O][Sn]([CH2]CCC)([CH2]CCC)[CH2]CCC,inactive,–
Cc1ccccc1N,inactive,–
CCC(C)(C)c1ccc(O)c(C(C)(C)CC)c1,–,39.1 µM (active)
CC(C)(C)CC(C)(C)c1ccc(O)cc1,–,52.3 µM (active)
CC(C)(c1ccccc1)c1ccc(O)c(C(C)(C)c2ccccc2)c1,–,22 µM (active)
ClC1(Cl)C2(Cl)C3(Cl)C4(Cl)C(Cl)(Cl)C5(Cl)C3(Cl)C1(Cl)C5(Cl)C24Cl (stereo not drawn),inactive,–
Cn1sc(Cl)cc1=O,inactive,–
CC(C)(OO)c1ccccc1,–,65.1 µM (active)
CCC(=O)C(CC(C)N(C)C)(c1ccccc1)c1ccccc1 (stereo not drawn),inactive,–
O=c1[nH]c(=O)[nH]c(=O)[nH]1,inactive,–
O=C(O)C(F)(F)C(F)(F)C(F)(F)C(F)(F)C(F)(F)C(F)(F)C(F)(F)C(F)(F)C(F)(F)C(F)(F)F,inactive,–
C[C@]12CCC(=O)C[C@@H]1CC[C@@H]1[C@@H]2CC[C@]2(C)[C@@H](O)CC[C@@H]12,inactive,–
NC(=O)O,–,9.65 µM (active)
O=C(Nc1ccc2[nH]ccc2c1)c1cc2cc(F)ccc2n1Cc1cccc(F)c1,inactive,–
COc1cc(-c2ccc(N)c(OC)c2)ccc1N,inactive,–
O=C(O)C(Cl)(Cl)Cl,inactive,–
CCCCCCCCc1ccc(O)cc1,–,103 µM (active)
O=C1C2(Cl)C3(Cl)C4(Cl)C(Cl)(Cl)C5(Cl)C3(Cl)C1(Cl)C5(Cl)C24Cl (stereo not drawn),inactive,–
CC12CC1(C)C(=O)N(c1cc(Cl)cc(Cl)c1)C2=O (stereo not drawn),inactive,–
CC(C)(C)c1cc(O)ccc1O,inactive,–
C=CC(=O)OCCCCCC(C)C,inactive,–
ClCC(Cl)CCl,inactive,–
C[C@@H]1C[C@@H]([C@H](O)CC2CC(=O)NC(=O)C2)C(=O)[C@@H](C)C1,inactive,–
CCN1CCC2(CC1)COc1cc3c(cc12)N(C(=O)c1ccc(-c2ccc(-c4nnc(C)o4)cc2C)cc1)CC3,inactive,–
CC(=O)[O][Hg][c]1ccccc1,–,66.6 µM (active)
O=C(O)C(F)(F)C(F)(F)C(F)(F)C(F)(F)C(F)(F)C(F)(F)F,inactive,–
Oc1cccc2cccnc12,inactive,–
